Screens: PubChem BioAssay, National Center for Advancing Translational Sciences (NCATS)
Compounds with a hit are over-represented: about 5.7% of the library has one in this group of screens.
KB-3-1 tox: qHTS assay for MDR1-selective chemotherapeutics: Primary screen using the parental adenocarcinoma cell KB-3-1 | KB-3-1 viability, CellTiter-Glo ATP luminescence, 72 h | Potency, µM (doses to about 46.1 µM), actives largely listed as cytotoxic | 400,000 compounds, 1.4% hits | AID 1347075, 2019; further: potency means the concentration at half of the fitted maximal effect; nearly all actives have a fitted effect of over 60% in size
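Here the drug-naive KB-3-1 line serves as comparator for MDR sub-line selectivity; cells received compound titrations, 72 h at 37 °C, then CellTiter-Glo readout.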
Giardia killer: Small Molecules that selectively kill Giardia lamblia: qHTS; 340,000 compounds, 0.15% hits; Giardia lamblia trophozoite viability; AID 540267, 2011; activity change, % at 7.66 µM, hits read low; in the data active means activity change below about -80%; inconclusive means between about -30% and that limit;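 further: parasites exposed to compound for two days anaerobically before the ATP read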
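Viability, read as ATP luminescence: trophozoites at 100 cells/well, compound added, 48 hrs anaerobic at 37 deg C, then 15-30 min room-temperature development before reading.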
A549 tox: Nrf2 qHTS screen for inhibitors: counterscreen for cytotoxicity; Potency, µM (series often up to 46 µM), for inactives: at the top dose activity change, negative = cytotoxicity, most hits filed as inhibitors; A549 ARE-Fluc cells, CellTiter-Fluor viability, 18-24 h; 390,000 compounds, 0.16% hits; further: potency means the concentration at half of the fitted maximal effect
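Cytotoxicity counterscreen: CellTiter-Fluor fluorescence was measured in A549 ARE_Fluc cells after 18-24 h of compound exposure in a concentration series. The subsequent BugLite luminescent read reports ARE-luciferase activity.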
Nrf2 inh: Nrf2 qHTS screen for inhibitors; 360,000 compounds, 2.1% hits; AID 504444, 2011; A549 ARE-Fluc reporter, luciferase luminescence, 18-24 h; Potency, µM (top dose mostly 46 µM), without a hit: at the highest dose activity change, negative = inhibition, usual class: inhibitors; further: potency means the concentration at half of the fitted maximal effect; nearly all actives have a fitted effect of over 60% in size
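In this cell-based qHTS, ARE-driven firefly luciferase in A549 cells reports Nrf2 activity; the luminescent signal after BugLite lysis is the measured value, with a prior CellTiter-Fluor read for cell health.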
KB-V1 cytotox: qHTS assay for MDR1-selective chemotherapeutics: Primary screen using the drug-selected MDR subline cells KB-V1; AID 1347076, 2019; KB-V1 MDR cells viability, CellTiter-Glo, 72 h; Potency, µM (titrated, usually from 46.1 µM), usual class: cytotoxic; 400,000 compounds, 3.4% hits; further: potency means the concentration at half of the fitted maximal effect; nearly all actives have a fitted effect of over 60% in size
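Potencies derive from concentration-effect curves fitted to normalized luminescence (CellTiter-Glo) of KB-V1 cells treated for 72 h at 37 degrees C in phenol-red-free DMEM containing 10% FBS.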
PI4K2A inh: qHTS for small molecular inhibitors of PI4K2A; 420,000 compounds, 0.13% hits; AID 1346378, 2018; activity change, negative = inhibition, % at 76.9 µM; purified PI4K2A, ADP-Glo luminescence, 1 h; hits give low values; in the data active means activity change below about -50%; inconclusive means mostly about -30% to -49%;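 further: -100% = wells without enzyme as full effect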
Target sequence (Q9BTU6 whole entry, looked up): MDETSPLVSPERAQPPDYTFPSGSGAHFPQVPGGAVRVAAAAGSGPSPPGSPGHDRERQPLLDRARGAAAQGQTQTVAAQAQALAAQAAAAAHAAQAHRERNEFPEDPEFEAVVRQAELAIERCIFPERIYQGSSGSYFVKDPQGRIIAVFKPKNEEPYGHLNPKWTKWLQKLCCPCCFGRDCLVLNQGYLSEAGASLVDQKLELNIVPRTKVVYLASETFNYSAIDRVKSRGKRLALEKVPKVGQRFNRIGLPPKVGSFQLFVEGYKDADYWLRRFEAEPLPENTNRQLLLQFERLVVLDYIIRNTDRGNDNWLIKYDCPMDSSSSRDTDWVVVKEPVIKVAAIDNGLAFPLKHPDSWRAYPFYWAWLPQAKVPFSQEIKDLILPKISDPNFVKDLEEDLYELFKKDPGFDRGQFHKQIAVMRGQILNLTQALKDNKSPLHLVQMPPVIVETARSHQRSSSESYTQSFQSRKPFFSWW
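PI4K2A activity was measured by ADP-Glo luminescence: enzyme (4 ug/mL stock) and phosphatidylinositol (1.2 mM stock) in Tris pH 7.5/MgCl2/EGTA/Triton X-100 buffer were reacted with ATP (300 microM stock) for one hour at ambient temperature.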
An asterisk follows results filed as active; i = inactive; ? = inconclusive; nt = no result shown; ! = not confirmed by another sample. Unless noted, the call rests on the fitted dose curve; in most records, active means well fitted curve in the direction sought with a large enough effect; inconclusive means small, poorly fitted or top-dose-only effect, or another doubt; inactive means no such curve, though single readings can be large; an effect the other way counts as inactive or inconclusive. Unless noted, on the % scale 0 is the no-effect control and ±100 the full control effect.

SMILES | KB-3-1 tox | Giardia killer | A549 tox | Nrf2 inh | KB-V1 cytotox | PI4K2A inh
C=CCn1c(SCC(C)=O)nnc1-c1cc(-c2ccccc2)sc1N | i | 1.4 | 5.2% | -24.4% | 18.4µM* | 2.5
COc1ccccc1NC(=O)Cc1csc(NC(=S)Nc2ccccc2)n1 | ? | 3.1 | 18.4µM* | 20.6µM* | 9.2µM* | 1.0
COc1ccc(Cc2nc3ccc(C(=O)N4C[C@@H](C)O[C@@H](C)C4)cc3o2)cc1OC | ? | 3.6 | -5.2% | -25.6% | i | 4.0
CN(C(=O)CN1C(=O)NC(C)(c2cccc(Br)c2)C1=O)C1CCCCC1 (stereo not given) | i | -5.1 | -17.6% | ? | 23.1µM* | 16.7
CCC(=O)O[C@]1(C(=O)COC)[C@@H](C)C[C@H]2[C@@H]3CCC4=CC(=O)C=C[C@]4(C)C3(F)[C@@H](O)C[C@@]21C (stereo not given in full) | nt | nt | nt | nt | nt | -0.4
CCCCCN1CCCCC(NC(=O)c2cccc(C(F)(F)F)c2)C1=O (stereo not given) | nt | nt | nt | nt | nt | -2.2
CCCCN=C(N)NC(=O)c1ccccc1 | nt | nt | nt | nt | nt | -2.3
O=C(C[n+]1cccc2cc(Cl)ccc21)c1ccc(Br)cc1 | ? | nt | nt | nt | i | nt
O=C(Nc1cccc(Cl)c1)c1cccc(Oc2ccc([N+](=O)[O-])cc2Cl)c1 | i | -10.6 | -24.8% | 20.6µM* | ? | -2.3
CC(C)C(c1nnnn1C1CCCC1)N(C)C1CCCCC1 (stereo not given) | i | 2.2 | 6.4% | 14.1% | 18.4µM* | -3.3
O=C(Nc1ccc(F)cc1)NC1(C(=O)NCc2ccco2)CCCCC1 | i | 3.9 | 10.0% | 16.8% | i | 0.2
Cc1cccc(CCNC(=O)CCc2c(C)nc3c(c(C)nn3-c3ccccc3)c2C)c1 | i | nt | -17.8% | 23.1µM* | ? | 5.7
COc1ccc(C(CNC(=O)c2cccc(N(C)C)c2)N2CCCC2)cc1 (stereo not given) | i | 3.5 | 0.7% | 19.5% | i | -2.6
Cc1ccc(S(=O)(=O)Nc2ccc(-c3cn4ccc(C)cc4n3)cc2)cc1 | i | 5.9 | 3.1% | ? | i | -4.2
COC(=O)[C@]12C[C@H](CC(=O)NCCCCc3ccccc3)C(=O)N(CCC3=CCCCC3)C1=C[C@H](C1CCCC1)O[C@@H]2C | nt | nt | nt | nt | nt | -1.1
CCN(CC)C(=O)CC[C@H]1CC[C@]2(CCCN(S(=O)(=O)c3ccccc3)C2)O1 | nt | nt | nt | nt | nt | -4.8
CCCOc1ccc(OCC(=O)c2[nH]c(C)c(C(C)=O)c2C)cc1 | ? | 5.8 | -24.2% | nt | 2.91µM* | 3.8
COc1ccccc1C(=O)Nc1ccc(Cc2ccncc2)cc1 | ? | 19.3 | 13.4% | -21.9% | 9.2µM* | 7.9
COC(=O)[C@]12C[C@H](CC(=O)NCCc3ccccc3OC)C(=O)N(Cc3ccco3)C1=C[C@H](C1CCCC1)O[C@@H]2C | nt | nt | nt | nt | nt | -2.7
O=C1CC(Cc2ccc(Cl)cc2)C(=O)N1c1ccncc1 (stereo not given) | i | 0.3 | -4.6% | 0.2% | i | 7.0
NS(=O)(=O)c1ccc(NC(=O)c2cnn3c2NC(=C2CC2)C=C3C(F)F)cc1 | i | nt | nt | nt | ? | nt
COc1ccc(N2CCN(C(CNC(=O)C(=O)NCCC3=CCCCC3)c3ccco3)CC2)cc1 (stereo not given) | i | 1.5 | -2.7% | -14.9% | 2.59µM* | 7.4
O=C(COc1ccccc1Br)N1CCN(c2ccccc2)CC1 | i | -3.0 | -19.6% | 3.4% | 18.4µM* | 2.4
COc1cccc(/C=C2\CC3(OC(=O)c4ccccc4)CCCN2C3)c1 (stereo not given) | nt | nt | nt | nt | nt | 0.9
O=C1CC(c2ccc(Cl)cc2)CC(=O)N1 | nt | nt | nt | nt | nt | -1.4
SMILES | KB-3-1 tox | Giardia killer | A549 tox | Nrf2 inh | KB-V1 cytotox | PI4K2A inh
CCOC(=O)C1CCCN(C(=O)CN2C(=O)c3ccccc3C2=O)C1 (stereo not given) | i | 2.4 | -1.4% | ? | i | -0.2
COCCC(=O)N1CCC(Oc2ccc(C(=O)NCCSC)cc2)CC1 | i | 0.5 | -2.0% | 5.9% | i | 5.5
CCN(C(=O)CSc1ccc2ccccc2n1)C1CCCCC1 | ? | 3.5 | 0.8% | -6.4% | 18.4µM* | 4.9
Cc1cc2c(n1-c1ccc(Cl)cc1)CC(C)(C)CC2=O | i | -16.9 | 12.3% | 10.2% | 13µM* | 2.1
CCCCNc1nc(N)nc(-c2cc(Cl)ccc2O)n1 | ? | -6.1 | -5.8% | ? | 11.6µM* | -3.1
Cc1ccc(C(=O)Nc2ccccc2Oc2ccccc2)cc1[N+](=O)[O-] | i | 1.0 | 0.4% | 7.5% | ? | -5.2
O=C(Nc1cccnc1)c1sc(Nc2ccccc2)nc1-c1ccccc1 | ? | 0.8 | -1.9% | 18.8% | 14.6µM* | 1.2
COc1ccc(-n2c(SC(C)C(=O)Nc3ncc(Cl)cc3Cl)nc3ccccc32)cc1 (stereo not given) | 20.6µM* | 8.9 | -11.0% | ? | 2.06µM* | -0.6
Cc1nn(Cc2ccc(Cl)c(Cl)c2)c(C)c1NC(=O)c1cc(-c2ccco2)on1 | ? | 6.4 | -14.1% | -18.8% | 5.17µM* | -8.2
CC(/C=N/NC(=O)c1cc(-c2ccncc2)nc2ccccc12)=C\c1ccco1 | ? | 22.4 | 18.4µM* | -79.3% | 1.46µM* | -23.3
Cc1ccc(NC(=O)Cn2ccsc2=N)cc1S(=O)(=O)N(C)C | i | -0.6 | -2.2% | ? | i | -4.3
CC1=C(C(=O)OC2CCCCCC2)C(c2ccc(C)o2)C2=C(CCCC2=O)N1 (stereo not given) | i | -8.7 | ? | ? | ? | 3.2
Cc1ccc(C2C3=C(CC(C)(C)CC3=O)NC3=C2C(=O)c2ccccc23)cc1 (stereo not given) | ? | -13.3 | -15.2% | ? | i | -4.0
COc1cccc(CNC(=O)C2CCCN(S(=O)(=O)N(C)c3ccc(F)cc3)C2)c1OC (stereo not given) | ? | nt | -11.2% | 25.9µM* | ? | -4.3
Cc1cccc(N/C(N)=N/c2nc(C)c(Cc3ccccc3)c(=O)[nH]2)c1 | 20.6µM* | -13.1 | -22.4% | ? | i | -17.6
CCOc1ccccc1N(CC(=O)N/N=C(\C)c1cccc(Br)c1)S(C)(=O)=O | i | 2.8 | -5.1% | -18.9% | i | 1.1
CN(Cc1ccc(Cl)c(Cl)c1)C(=O)C1=CC=CN2CCS(=O)(=O)N=C12 | ? | 27.4 | -4.4% | 8.2µM* | i | 5.5
COc1ccc(Cn2cc(C(=O)c3ccc(C)c(C)c3)c(=O)c3ccccc32)cc1 | i | nt | ? | ? | i | -0.1
Cc1ccc(NC(=O)c2cc(S(=O)(=O)NCCC3=CCCCC3)ccc2F)cc1F | 10.3µM*! | 32.0 | ? | 10.3µM* | 10.3µM*! | -1.1
